From publication PMC5540273 (PLoS ONE, 2017)

Legend:
Details in all cases: concentration: 1 μM, replicates: in singlicate; n = 1
MAP3K15 = tested on: MAP3K15
MAP3K1 = tested on: MAP3K1
MAP3K2 = tested on: MAP3K2
MAP3K3 = tested on: MAP3K3
MAP3K4 = tested on: MAP3K4
MAP4K2 = tested on: MAP4K2
MAP4K3 = tested on: MAP4K3
MAP4K4 = tested on: MAP4K4
MAP4K5 = tested on: MAP4K5
MAPKAPK2 = tested on: MAPKAPK2
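Note: KINOMEscan kinase panel screen.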

| Compound | %Inh (MAP3K15) | %Inh (MAP3K1) | %Inh (MAP3K2) | %Inh (MAP3K3) | %Inh (MAP3K4) | %Inh (MAP4K2) | %Inh (MAP4K3) | %Inh (MAP4K4) | %Inh (MAP4K5) | %Inh (MAPKAPK2) |
| --- | --- | --- | --- | --- | --- | --- | --- | --- | --- | --- |
| Cc1occc1-c1ncc(OC[C@@H](N)Cc2c[nH]c3ccccc23)cc1-c1ccc2[nH]nc(C)c2c1.O=C(O)C(F)(F)F [GSK682037] | 10% | 11% | 96.9% | 98.6% | 22% | 99.3% | 99.4% | 99.2% | 99.6% | 0% |
| COc1ccc(CNC(=O)NC2CCN(c3ccnc(Nc4ccc(F)cc4)n3)CC2)cc1 [GSK1379788] | 0% | 4% | 0% | 0% | 0% | 0% | 0% | 2% | 0% | 1% |
| Nc1n[nH]c2cnc(-c3ccccc3)cc12 [SB-642124] | 21% | 14% | 12% | 0% | 23% | 31% | 3% | 17% | 0% | 20% |
| COc1cccc(C2=C(Nc3ccc(Cl)c(C(=O)O)c3)C(=O)NC2=O)c1 [SB-390769] | 24% | 13% | 100% | 0% | 29% | 100% | 0% | 100% | 100% | 26% |
| Cl.Cl.NCC(C(=O)Nc1cc(Br)c(-c2ccnc3[nH]ccc23)s1)c1ccccc1 (stereo not shown) [GSK1269851] | 0% | 17% | 13% | 0% | 63% | 13% | 0% | 20% | 0% | 0% |
| c1ccc(-c2cnc3nccnn23)cc1 [AH20685] | 0% | 0% | 0% | 0% | 21% | 0% | 0% | 0% | 0% | 0% |
| COc1cc(Nc2ncc3c(C)nc(-c4cc5ccccc5[nH]4)n3n2)cc(OC)c1OC [GW869516] | 0% | 0% | 0% | 14% | 52% | 0% | 0% | 19% | 11% | 0% |
| c1ccc(-c2n[nH]cc2Nc2ccnc3ccccc23)nc1 [GW694077] | 6% | 0% | 38% | 0% | 9% | 65% | 0% | 20% | 0% | 0% |
| O=C(Nc1n[nH]c2cc(-c3ccoc3)ccc12)C1CC1 [SB-738481] | 10% | 0% | 3% | 50% | 17% | 2% | 0% | 10% | 0% | 0% |
| Cc1ccc(F)c(C(=O)Nc2cccc(-c3nn4ccccc4c3-c3ccnc(Nc4cccc(F)c4)n3)c2)c1F [GSK361061] | 24% | 31% | 16% | 0% | 44% | 0% | 18% | 25% | 80% | 23% |
